TbPYK inhibitor – qHTS of Trypanosoma Brucei Inhibitors. pyruvate kinase (Trypanosoma brucei), Q57TT1. TbPYK enzyme, Kinase-Glo Plus ATP luminescence, 45 min. Potency, µM (titrated, usually from 76.8 µM), without a hit: top-dose activity, negative = inhibition, hits mostly inhibitors. actives 0.12% (n = 410,000). AID 624173, 2012; also: potency is read from the fitted curve at half-maximal effect; % is scaled to controls: 0 for no effect and ±100 for the full control effect; nearly all actives have a fitted effect of over 50% in size
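Readout: single end-point luminescence (Kinase-Glo Plus, 10 min). Reaction conditions were TbPYK/substrate plus 130 uM ADP, 45 min at RT, pH 7.2 TEA buffer. No-enzyme wells served as controls, and data were normalized before concentration-response fitting.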
Cycloheximide cs – Cycloheximide Counterscreen for Small Molecule Inhibitors of Shiga Toxin. max response, %. actives 12% (n = 300,000). AID 2314, 2010. cell reporter, cycloheximide protein synthesis inhibition counterscreen; in the data active = max response mostly above about 13%, no sharp cut-off; inactive = mostly below about 14%; also: read at 38.3 µM for the half of the compounds with a filed dose; 0% is about no effect
Giardia FBPA inh – qHTS Assay for Inhibitors of Fructose-1,6-bisphosphate Aldolase from Giardia Lamblia; A8B2U2; purified Giardia FBPA; Potency, µM (top dose mostly 59.6 µM), without a hit: at the highest dose activity, negative = inhibition, hits mostly inhibitors; actives 0.71% (n = 290,000); AID 2451, 2010; also: potency is read from the fitted curve at half-maximal effect; % is scaled to controls: 0 for no effect and ±100 for the full control effect; nearly all actives have a fitted effect of over 55% in size
Target sequence (A8B2U2 whole entry, looked up): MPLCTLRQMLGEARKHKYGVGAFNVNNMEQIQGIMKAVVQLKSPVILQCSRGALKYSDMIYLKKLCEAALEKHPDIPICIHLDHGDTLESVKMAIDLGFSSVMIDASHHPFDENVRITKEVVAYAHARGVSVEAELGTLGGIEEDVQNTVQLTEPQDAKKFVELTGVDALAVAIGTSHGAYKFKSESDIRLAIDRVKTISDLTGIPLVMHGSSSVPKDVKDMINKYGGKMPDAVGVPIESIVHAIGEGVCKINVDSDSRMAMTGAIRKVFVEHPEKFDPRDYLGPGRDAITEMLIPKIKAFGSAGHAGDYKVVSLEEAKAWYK
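Giardia FBPA (40 nM reagent) was preincubated 10 min at RT with compound (up to 57.5 uM final), then substrate plus GAPDH/TPI/NAD/arsenate coupling system with diaphorase/resazurin was added; resorufin fluorescence (525/598 nm) was read after 20 min.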
Shiga inhibitor – A qHTS for Small Molecule Inhibitors of Shiga Toxin. actives 9.2% (n = 290,000). Vero cells, Shiga toxin protein synthesis inhibition reporter. inhibition, % at 38.7 µM; in the data active = inhibition mostly above about 28%, no sharp cut-off; inactive = mostly below about 43%; also: 0% is about no effect
RE007 growth inh – qHTS Assay for Inhibitors of the HIV-1 protein Vpr; Potency, µM (top dose mostly 92.2 µM), without a hit: at the highest dose activity change, negative = less growth, actives largely listed as inhibitors; S. pombe RE007 Vpr strain, BacTiter-Glo ATP luminescence, 24 h; actives 0.21% (n = 360,000); AID 651644, 2012; active = well fitted falling curve with a large enough effect; inconclusive = small, poorly fitted or top-dose-only effect; inactive = no such curve, though single readings can be large or run the other way; also: potency is read from the fitted curve at half-maximal effect; % is scaled to controls: 0 for no effect and ±100 for the full control effect; nearly all actives have a fitted effect of over 50% in size
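Fission yeast strain RE007, carrying one chromosomally integrated HIV-1 vpr copy, was seeded at OD 0.01 in PMG+AL medium with 23 nL pinned compound. After 24 h at 30 °C and 99% humidity, viability was read by BacTiter-Glo luminescence.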
LmPK inh – qHTS Assay for Inhibitors of Leishmania Mexicana Pyruvate Kinase (LmPK); Potency, µM (top dose mostly 57.5 µM), for the others: top-dose activity change, negative = inhibition, usual class: inhibitors; purified LmPK, Kinase-Glo ATP luminescence, 1 h; AID 1721, 2009; actives 0.37% (n = 290,000); also: potency is read from the fitted curve at half-maximal effect; % is scaled to controls: 0 for no effect and ±100 for the full control effect
Target sequence (Q27686 whole entry, looked up): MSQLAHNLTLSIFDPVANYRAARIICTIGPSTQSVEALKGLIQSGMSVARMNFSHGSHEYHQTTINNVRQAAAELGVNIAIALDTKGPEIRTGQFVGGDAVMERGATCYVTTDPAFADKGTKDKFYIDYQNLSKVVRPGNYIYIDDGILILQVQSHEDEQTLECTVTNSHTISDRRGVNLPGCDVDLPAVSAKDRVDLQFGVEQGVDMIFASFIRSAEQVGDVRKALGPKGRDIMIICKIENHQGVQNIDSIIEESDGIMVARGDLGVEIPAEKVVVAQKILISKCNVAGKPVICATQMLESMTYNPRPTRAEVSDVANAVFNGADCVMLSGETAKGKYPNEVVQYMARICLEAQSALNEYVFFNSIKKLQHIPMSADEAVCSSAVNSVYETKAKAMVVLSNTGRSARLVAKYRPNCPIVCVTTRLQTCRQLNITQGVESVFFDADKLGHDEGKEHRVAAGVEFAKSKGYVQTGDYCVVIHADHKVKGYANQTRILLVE
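In 50 mM imidazole pH 7.2 with 7 mM MgCl2, LmPK (0.1 nM) turned over PEP (0.5 mM) and ADP (0.1 mM) for 1 h at room temperature. Luciferase read-out of ATP.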
An asterisk follows results filed as active; ? = inconclusive; . = no result given; [ ] = dose if it differs, or a comment. The sample as a whole holds a higher share of hits than the screen did. Unless noted, calls follow the shape of the dose curve; as a rule, active = well fitted curve in the direction sought with a large enough effect; inconclusive = small, poorly fitted or top-dose-only effect, or another doubt; inactive = no such curve, though single readings can be large; an effect the other way counts as inactive or inconclusive.

SMILES | TbPYK inhibitor | Cycloheximide cs | Giardia FBPA inh | Shiga inhibitor | RE007 growth inh | LmPK inh
CCOC(=O)C1=C[C@@H](C(=O)OCC)[C@@H]2C3=C(C(=O)C2(C)C)[C@H](c2ccccc2)[C@@H]2C(=O)N(c4ccccc4)C(=O)[C@@H]2[C@@H]3C1 | . | -2.0 | -7.1% | -5.0 | . | .
COc1ccc(-c2n[nH]c(=S)n2-c2cc(OC)ccc2OC)cc1 | 2.82µM* | 0.9 | 0.3% | -2.1 | 5.5% | 3.55µM*
O=[N+]([O-])c1ccc(-c2cn3c(n2)CCC3)cc1 | -1.0% | 57.0* | 3.9% | 104.2* | -25.2% | -8.2%
COc1ccc(CNC(=O)CCc2nc(-c3ccc(C)cc3)no2)c(OC)c1 | 0.6% | . | . | . | . | .
O=C(Nc1ccc2c(c1)OCO2)NC1CCN(Cc2ccccc2)CC1 | 3.8% | 35.8* | 1.0% | 41.2* | 6.7% | -6.0%
CCOc1ccc(-c2cc(CCCC(=O)NCc3cccnc3)no2)cc1 | 2.2% | 51.3* | 19.1% | 64.8* | -14.8% | 1.2%
COc1ccc(-c2cc(-c3n[nH]c(=S)n3-c3cc(OC)ccc3OC)[nH]n2)cc1 | ? | -5.9 | 4.6% | -9.5 | 22.7% | ?
Cc1cccc(N2CCN(C(=O)c3ccc4nc[nH]c4c3)CC2)c1C | -0.4% | -4.9 | 16.5% | -3.1 | 1.1% | 1.6%
CCOC(=O)c1c(NC(=O)Nc2ccc(Cl)cc2)sc(C)c1C | -5.1% | -4.7 | -0.2% | -3.4 | 2.8% | 3.8%
COc1cc(/C=N/NC(=O)c2ccoc2C)ccc1O | -14.4% | 37.3* | 0.3% | 59.1 | 14.2% | ?
Cc1cc(NC(=O)CSc2nc3ccsc3c(=O)n2NC(=O)c2ccccc2)no1 | -4.6% | 36.4* | 9.7% | 36.6* | -14.4% | -0.9%
COc1ccc(Cc2nc3ccc(C(=O)N(C)CCO)cc3o2)cc1 | 2.6% | 1.9 | 3.3% | -4.1 | 11.0% | 1.5%
C[C@]12O[C@H]1[C@@H](O)C(Br)=C(CO)[C@H]2O | . | . | -24.9% | . | . | .
Cc1cc2nc(/C(C#N)=C/c3ccncc3)[nH]c2cc1C | -9.4% | 10.7 | -12.4% | 39.4 | -5.9% | -3.9%
CCOC(=O)C1(CCOc2ccccc2)CCN(CC(O)CO)CC1 (centres undefined) | -5.6% | 1.9 | 7.3% | 0.3 | -8.8% | 1.7%
COC(=O)c1cc(-c2c(-c3ccc4c(c3)OCO4)noc2-c2ccsc2)cc([N+](=O)[O-])c1 | 3.5% | 24.6* | 1.0% | 30.4 | 10.3% | 4.1%
COc1ccccc1-n1c(-c2ccc(NS(C)(=O)=O)cc2)n[nH]c1=S | ? | -2.9 | -12.8% | -17.8 | 0.2% | 7.94µM*
O=C(Nc1ccc(Cl)cc1)Nc1ccccn1 | 0.6% | 40.8* | 9.1% | 102.9* | 0.3% | -2.7%
CC1(C)CC(=O)c2ccc(OCc3ccc([N+](=O)[O-])cc3)cc2O1 | 1.4% | 40.4* | 0.2% | 84.5* | 13.7% | 2.9%
CCOC(=O)N1CCN(C(=O)COc2ccc3ccccc3c2Br)CC1 | 2.7% | 0.4 | . | -5.4 | 3.3% | -0.5%
CSc1nc(Cl)cc(Nc2ccc(O)cc2)n1 | 2.6% | 42.4* | -3.4% | 63.4 | 3.6% | 1.0%
Cc1ccc(-n2nnnc2CNC(=O)c2ccc(F)cc2)cc1C | 1.3% | . | . | . | . | .
CCCS(=O)(=O)NCc1cn2c(C)csc2n1 | -10.7% | 32.2* | 2.9% | 49.4* | 0.1% | -6.0%
Cc1ccc2oc(=O)c3cnn(CC(=O)N4CCN(c5ccc(F)cc5)CC4)c3c2c1 | 1.1% | . | . | . | . | .
O=C(N/N=C\C=C\c1ccc2c(c1)OCO2)c1ccc(F)cc1 | -1.8% | 19.8 | 10.8% | 45.6 | 6.1% | -2.7%
SMILES | TbPYK inhibitor | Cycloheximide cs | Giardia FBPA inh | Shiga inhibitor | RE007 growth inh | LmPK inh
Cc1cc(/C=C2\SC(=S)N(C)C2=O)c(C)n1-c1ccc(O)cc1 | -2.6% | 51.6* | -18.9% | 69.6* | 16.9% | 1.1%
C/C(=N\N1CCN(c2ccccc2)CC1)c1ccc(O)cc1 | 4.3% | 24.4* | -1.4% | 45.4* | -5.0% | 7.8%
CNc1oc(-c2ccccc2Cl)nc1C#N | 3.4% | 17.0* | -0.4% | 48.2 | -8.6% | 0.9%
COc1ccc(CNC(=S)NCc2ccc(OC)cc2)cc1 | -4.7% | 1.3 | -6.9% | -3.1 | -6.0% | 1.1%
CCOC(=O)NC(N(O)c1cccc(Cl)c1)C(Cl)(Cl)Cl (centres undefined) | -6.0% | 20.4* | -14.1% | 20.5 | 2.3% | 14.7%
NS(=O)(=O)c1ccc(CCNC(=O)c2cc(-c3ccc(Br)cc3)nc3ccccc23)cc1 | -3.2% | 8.4 | 0.7% | 20.8 | -23.0% | 0.3%
Cn1ncc2c(N3CCN(c4ccccc4F)CC3)ncnc21 | -2.0% | 13.1* | 0.4% | 6.8 | 0.9% | -2.7%
COCCn1c(=O)c(-c2cn(C)c3ccccc23)nc2cnc(Oc3ccccc3)nc21 | -3.3% | . | -7.4% | . | . | .
O=C(Nc1ccccc1C(F)(F)F)c1ccccn1 | 4.0% | 31.6* | -20.6% | 39.8 | -19.0% | -3.6%
CC(C)(Oc1ccc(Cl)cc1)C(=O)Nc1nc2ccc(S(C)(=O)=O)cc2s1 | -6.4% | . | . | . | . | .
CC(C)(C)c1cc(NC(=O)c2cccs2)no1 | -16.1% | . | . | . | -26.6% | .
O=[N+]([O-])c1cc(O)c2ncccc2c1 | -0.3% | 22.4* | ? | 29.9 | 7.94µM* | 13.0%
COc1ccc(NC(=O)Cc2coc3cc(C)ccc23)cn1 | -2.4% | 21.5 | -22.2% | 68.6* | -6.9% | -2.0%
Cc1ccc(C)c(Cn2c(=O)n(CCc3ccccc3)c(=O)c3c(C)c(C)sc32)c1 | 5.0% | . | . | . | . | .
NC(=O)Cn1nnc(-c2ccc(NC(=O)c3ccc(F)cc3)cc2)n1 | 1.7% | 27.3* | -1.0% | 70.0* | 21.6% | -2.8%
N/C(=N\OC(=O)c1ccc(Cl)cc1)c1ccc(Cl)cc1 | -9.5% | 21.1* | 0.6% | 53.8* | ? | 2.6%
O=C(CSc1ccccc1)Nc1ccc2c(c1)OCCO2 | 0.3% | 40.4* | . | 74.7* | 11.0% | -9.4%
COc1ccccc1N=c1oc2cc(O)ccc2cc1C(=O)NCC1CCCO1 (centres undefined) | 7.3% | 17.4* | 1.5% | 11.7 | -18.1% | 2.8%
C/C(=N\NC(=O)c1ccc(N(C)C)cc1)c1cccnc1 | 3.9% | 23.2* | 1.0% | 44.4 | 10.5% | -1.9%
O=C1N/C(=N/Nc2ccccc2)S/C1=C\c1ccccc1 | -16.5% | 22.3* | ? | 37.1 | 86.3% | -27.2%
CC(=NNC(=O)c1ccncc1)c1cccc(Br)c1 | -7.5% | . | . | . | -4.2% | .
